# Measured values reported in the supplement of paper PMC10646978.
# ± gives the standard deviation.
# Key:
# Details in all cases: modulator concentration 10 µM
# [1] = tested on: RAW-Dual (murine macrophage reporter line); assay: NF-kB reporter (SEAP) activity fold change vs agonist alone; higher = enhanced NF-kB activity
# Procedure, shortened: (§1)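 RAW-Dual murine macrophage reporter cells were seeded at 50 000 per well in 384-well plates and pre-incubated 1 hour at 37 °C with compound pin-transferred to 10 μM final. After 1 hour, a PRR agonist was added and cells incubated overnight. Supernatant NF-κB (SEAP, QUANTI-Blue, 620 nm absorbance) and IRF (Lucia luciferase, QUANTI-Luc, luminescence) signals were divided by the mean agonist-only control on the same plate to give fold change. Two replicate plates were averaged, with errors by propagation.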
# [2] = tested on: RAW-Dual (murine macrophage reporter line); assay: IRF reporter (Lucia luciferase) activity fold change vs agonist alone; higher = enhanced IRF activity
# Procedure, shortened: as §1
# [3] = tested on: RAW-Dual (murine macrophage reporter line); assay: viability score (confluency relative to resting cells, overnight) (fraction); higher = more viable, active = viable (0.7 or more)
# Procedure, shortened: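 RAW-Dual macrophages in 384-well plates were incubated overnight with compound, final concentration 10 μM. Confluency images from IncuCyte were processed in IncuCyte software into two masks covering all imaged wells. The viability score is each well's confluency relative to resting cells, and a compound met the cutoff when both masks exceeded 70% of resting cells.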
# [4] = agonist: CpG ODN 1826 0.5 ug/mL
Structure (SMILES),"NF-kB reporter [1, 4]",NF-kB reporter ([1]; agonist: LPS 0.1 ug/mL),NF-kB reporter ([1]; agonist: MPLA […]),IRF reporter ([2]; agonist: 3'3'-cGAMP 10 ug/mL),IRF reporter ([2]; agonist: LPS 0.1 ug/mL),IRF reporter ([2]; agonist: MPLA […]),viability score [3]
COc1cc(C2c3cc4c(c(O)c3CC3COC(=O)C32)OCO4)cc(OC)c1OC (centres undefined),2.38 ± 0.14,1.31 ± 0.086,2.08 ± 0.14,0.0984 ± 0.0043,1.75 ± 0.2,1.92 ± 0.17,0.735 (active)
CC(NC(C)(C)C)C(=O)c1cccc(Cl)c1.Cl (centres undefined),0.906 ± 0.1,1.09 ± 0.11,0.99 ± 0.048,0.986 ± 0.065,0.955 ± 0.1,0.904 ± 0.14,0.998 (active)
CN1C(=O)NC(=O)C(=Cc2ccc([N+](=O)[O-])s2)C1=O,1.12 ± 0.12,1.08 ± 0.07,1.05 ± 0.036,0.895 ± 0.098,0.925 ± 0.12,0.914 ± 0.19,1 (active)
COc1ccc(CNCCc2c[nH]c3ccccc23)c(OC)c1C,0.258 ± 0.021,0.924 ± 0.076,2.6 ± 0.15,1.4 ± 0.048,3.32 ± 0.42,2.88 ± 0.25,0.178 (inactive)
CCOC(=O)c1ccccc1-c1ccc(C=C2C(=O)NC(=O)N(c3cccc(C)c3)C2=O)o1,1 ± 0.18,0.965 ± 0.11,0.881 ± 0.069,1 ± 0.029,1.2 ± 0.14,1.09 ± 0.12,0.995 (active)
COc1cc2c(cc1OC)C1C(=O)c3ccc4c(c3OC1CO2)CC(C(C)C)O4 (centres undefined),1.11 ± 0.19,1.48 ± 0.12,2.31 ± 0.18,0.857 ± 0.06,1.89 ± 0.32,2.1 ± 0.4,0.976 (active)
CCN(CC)CCOC(=O)C(O)(c1ccccc1)c1ccccc1.Cl,1.16 ± 0.16,1.04 ± 0.41,0.923 ± 0.066,1.38 ± 0.043,1.03 ± 0.3,1.44 ± 0.11,0.98 (active)
COc1cc2c(cc1OC)C1CC(=O)C(CC(C)C)CN1CC2 (centres undefined),1.09 ± 0.093,1.04 ± 0.076,0.986 ± 0.045,0.983 ± 0.065,0.933 ± 0.047,0.904 ± 0.073,0.992 (active)
CN1C2CCC1CC(OC(=O)C(CO)c1ccccc1)C2 (centres undefined),1.23 ± 0.29,1.19 ± 0.083,1.14 ± 0.098,0.91 ± 0.032,1.24 ± 0.15,1.15 ± 0.16,0.986 (active)
CCC1(c2ccc(N)cc2)CCC(=O)NC1=O (centres undefined),1.22 ± 0.091,1.04 ± 0.052,1.06 ± 0.089,1.12 ± 0.26,0.913 ± 0.077,0.939 ± 0.083,0.996 (active)
CC[C@@]1(O)C(=O)OCc2c1cc1n(c2=O)Cc2cc3ccccc3nc2-1 [Prestw-200],1.33 ± 0.23,1.75 ± 0.17,2.95 ± 0.72,3.06 ± 0.081,2.05 ± 0.42,2.66 ± 0.37,0.768 (active)
COc1cc(CNCCc2c[nH]c3ccccc23)cc(OC)c1O,0.642 ± 0.052,0.811 ± 0.12,1.04 ± 0.096,0.93 ± 0.043,1.44 ± 0.11,1.56 ± 0.15,1 (active)
CC(C)NC(C)C(O)c1ccc2c(c1)CCCC2.Cl (centres undefined),0.838 ± 0.066,1 ± 0.086,1.1 ± 0.038,0.818 ± 0.091,1 ± 0.099,0.891 ± 0.23,0.994 (active)
O=C(CCCN1CCC(n2c(=O)[nH]c3ccccc32)CC1)c1ccc(F)cc1 [Prestw-484],0.641 ± 0.18,1.11 ± 0.096,1.02 ± 0.097,0.851 ± 0.035,1.1 ± 0.12,1.33 ± 0.14,1 (active)
Cc1cc(N2CCNCC2)c2ccccc2n1,0.0643 ± 0.01,0.789 ± 0.062,0.899 ± 0.092,0.561 ± 0.045,1.15 ± 0.31,1.15 ± 0.16,0.994 (active)
CC(O)(CS(=O)(=O)c1ccc(F)cc1)C(=O)Nc1ccc(C#N)c(C(F)(F)F)c1 (centres undefined),1.38 ± 0.26,0.966 ± 0.081,0.952 ± 0.053,0.991 ± 0.067,1.05 ± 0.095,1.23 ± 0.17,0.987 (active)
O=C(O)CC[N+](=O)[O-],0.87 ± 0.22,0.979 ± 0.066,0.974 ± 0.063,0.912 ± 0.086,0.96 ± 0.23,0.933 ± 0.12,1 (active)
O=C1NC(=S)NC(=O)C1=Cc1ccc(OCc2ccc(F)cc2)c(Cl)c1,0.918 ± 0.092,0.943 ± 0.064,0.802 ± 0.05,0.765 ± 0.02,1.13 ± 0.095,0.824 ± 0.14,1.01 (active)
CC12CCC3C(CCC4CC(O)CCC43C)C1CCC2O (centres undefined),1.23 ± 0.29,0.968 ± 0.059,2.43 ± 1.5,0.891 ± 0.037,1.13 ± 0.18,1.21 ± 0.14,0.963 (active)
O=C1CCC(=O)N1C1CC2CCC(C1)N2C(=O)Cc1cccc2ccccc12 (centres undefined),0.977 ± 0.049,1.12 ± 0.099,0.913 ± 0.11,1.08 ± 0.066,1.25 ± 0.076,1.16 ± 0.21,1.01 (active)
COc1ccc2c(c1O)-c1c(OC)c(OC)cc3c1C(C2)N(C)CC3 (centres undefined),0.618 ± 0.051,0.905 ± 0.088,1.1 ± 0.1,0.903 ± 0.046,1.29 ± 0.14,1.45 ± 0.17,1.04 (active)
CC12CCC3C(CC=C4CC(O)CCC43C)C1CC(=Cc1cccc(F)c1)C2=O (centres undefined),0.722 ± 0.046,1 ± 0.061,1.05 ± 0.083,0.907 ± 0.03,1.61 ± 0.13,1.31 ± 0.12,0.933 (active)
CC[C@@H](C(N)=O)N1CCCC1=O,1.04 ± 0.1,1.05 ± 0.059,0.993 ± 0.056,1.06 ± 0.17,0.88 ± 0.075,0.863 ± 0.15,1 (active)
O=C(O)c1nn(Cc2ccc(Cl)cc2Cl)c2ccccc12,0.833 ± 0.12,0.959 ± 0.14,0.943 ± 0.055,0.926 ± 0.033,1.04 ± 0.25,1.06 ± 0.18,1 (active)
O=[N+]([O-])c1ccc(NCCc2ccccc2)c2ncccc12,0.971 ± 0.17,1.04 ± 0.086,1.6 ± 0.64,0.926 ± 0.032,1.25 ± 0.21,1.31 ± 0.2,0.997 (active)
CC(=O)OC1CCC2(C)C(CCC3C4CCC(=O)C4(C)CCC32)C1 (centres undefined),1.22 ± 0.29,1.06 ± 0.054,1.02 ± 0.089,0.939 ± 0.032,1.21 ± 0.19,1.11 ± 0.18,1.01 (active)
CCC1(c2ccccc2)C(=O)N(Cc2ccccc2)C(=O)N(Cc2ccccc2)C1=O,0.516 ± 0.03,1.08 ± 0.1,0.967 ± 0.056,1.17 ± 0.093,1.25 ± 0.14,1.18 ± 0.11,1.01 (active)
